Each structure is given as a SMILES string. Inconclusive results are not listed. Activity calls are given as the source filed them. Calls come from the whole dose curve; as a rule, active = well fitted cell-killing curve with a large enough effect; inconclusive = small, poorly fitted or top-dose-only effect; inactive = flat fitted curve, though single readings scatter.
Potency is the fitted concentration of half-maximal effect.

A short description of the experiment: DAPI mCherry counterscreen qHTS for Zika virus inhibitors. Note: nearly all actives have a fitted effect of over 55% in size. Particulars: Vero cells, DAPI nuclear count cytotoxicity, imaging 48-72 h, infected with Zika reporter virus, MOI 1; series mostly up to 32.6 µM. The procedure, abridged: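 Vero cells (5,000/well), plated overnight, given compounds then recombinant ZIKV-mCherry at MOI 1 for 48-72 hrs at 37 degrees C; PFA-fixed, Hoechst-stained and imaged; nuclei counted and mCherry-positive cells scored as percent infection.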
Background: The purpose of a counterscreen is to sort out artefacts and off-target activity.
Regarding `C[C@@H](NC(=O)c1ccc(Cl)cc1)c1c(-c2ccc(F)cc2)noc1C(=O)O`, the Potency entry was “inactive”. In the case of `COc1ccc(Cl)c(Nc2nc3ccccc3nc2NS(=O)(=O)c2cccc(NC(=O)C(C)(C)N)c2)c1`, the Potency is 22.4 µM (active). In the case of `O=C(Nc1cccc(C(=O)OCc2cc(=O)n3nc(C4CC4)sc3n2)c1)c1cccc(F)c1`, the Potency entry was “inactive”. On to `O=C(Nc1cccc2c(=O)cc(-c3nn[nH]n3)oc12)c1ccc(OCCCCc2ccccc2)cc1`, for which the Potency is 35.5 µM (active). Consider `C/C(=C\CC/C(C)=C/CC[C@]1(C)CCc2cc(O)cc(C)c2O1)CC/C=C(\C)C(=O)O`, for which the Potency is 14.1 µM (active). As for `O=C(O)Cn1nnc(-c2ccc(OCc3cccc(C(F)(F)F)c3)cc2)n1`, the entry is “inactive”; as for `CCOc1ccc(C(=O)Nc2cccc(C(=O)OCc3cc(=O)n4nc(C5CC5)sc4n3)c2)cc1`, 11.2 µM (active). `Cc1cc(OCCCc2c(C(=O)O)n(Cc3cccnc3)c3c(-c4c(COc5ccc(N6CCN([S+](C)(=O)[O-])CC6)cc5)nn(C)c4C)cccc23)cc(C)c1Cl`: the Potency is 14.1 µM (active). `COC(=O)c1ccc([C@H]2Nc3ccc(S(=O)(=O)Nc4ccc(C)cc4)cc3[C@H]3C=CC[C@H]32)cc1`: the Potency result is “inactive”. As to `CN(C)[C@@H]1C(=O)C(C(N)=O)=C(O)[C@@]2(O)C(=O)C3=C(O)c4c(O)cccc4C[C@H]3C[C@@H]12`, the Potency entry is “inactive”. As to `CC(C)c1cccc2c(-c3ccccc3)cc(-c3ccc(-c4ccc(C(=O)O)cc4)[nH]3)nc12`, the Potency is 25.1 µM (active).

Take `CCC(=O)O[C@H]1[C@H](O[C@@H]2[C@@H](C)[C@H](O[C@H]3C[C@@](C)(OC)[C@@H](O)[C@H](C)O3)[C@@H](C)C(=O)O[C@H](CC)[C@@](C)(O)[C@H](O)[C@@H](C)C(=O)[C@H](C)C[C@@]2(C)O)O[C@H](C)C[C@@H]1N(C)C`: the Potency is 35.5 µM (active).

Regarding `Oc1cc2ccccc2c2ccccc12`, the Potency is 10 µM (active).

`Cc1c(Cl)cccc1NS(=O)(=O)c1ccc(NS(=O)(=O)c2ccc3c(c2)OCCO3)cc1`: the Potency is 31.6 µM (active). As for `CC(C)C[C@H](C(=O)O)c1cc(-c2ccc(C(F)(F)F)cc2)cc(-c2ccc(C(F)(F)F)cc2)c1`, the Potency was 11.2 µM (active). In the case of `NC(=O)c1ccc2nc(-c3ccc(Oc4ccc(Cl)cc4)cc3)[nH]c2c1`, the Potency is 31.6 µM (active).

As for `CCCCc1nn2c(=O)cc(COC(=O)c3ccc(NC(=O)CCc4ccccc4)cc3)nc2s1`, the Potency entry was “inactive”. Consider `Cc1cccc(C(=O)Nc2ccc(C(=O)OCc3cc(=O)n4nc(C5CC5)sc4n3)cc2)c1`, for which the Potency is 15.8 µM (active). As for `CC(=O)N1c2ccc(-c3ccc(C(=O)O)cc3)cc2C(Nc2ccc(Cl)cc2)CC1C` (centres undefined), the figure is 1 µM (active).

For the compound `N#C/C(=C\c1ccc(-c2ccc(Cl)c(C(=O)O)c2)o1)c1nc2ccccc2[nH]1`, the Potency entry is “inactive”.

Regarding `CCCCCCCC/C=C\CCCCCCCC(=O)NCCc1ccc(O)c(O)c1`, the Potency is 8.91 µM (active). As for `CC(=O)C(N=Nc1ccc(S(=O)(=O)Nc2ccccn2)cc1)C(=O)Nc1ccc(Cl)cc1` (centres undefined), the Potency result is “inactive”. Take `COc1ccc2c(c1)Oc1nc(-c3ccc(C)s3)nc(SCC(=O)Nc3cccc(C(=O)O)c3)c1C2`: the Potency result was “inactive”. Take `COc1ccc(-c2cc(=O)c3c(O)cc(O)c(-c4cc(-c5cc(=O)c6c(O)cc(O)cc6o5)ccc4OC)c3o2)cc1`: the Potency was 12.6 µM (active). As for `N#CC(C#N)=C(N)/C(C#N)=C/c1cc(O)c(O)c(O)c1`, the entry is “inactive”. For the compound `O=C(O)c1cccc(-c2ccc(-c3cn(C(=O)N4CCCCC4Cc4ccccc4)nn3)cc2)c1` (centres undefined), the Potency was 35.5 µM (active). For the compound `O=C(O)c1ccccc1Nc1cccc(OCc2ccc3ccccc3n2)c1`, the Potency is 31.6 µM (active). With `CC(C)=CCCC1(C)C=Cc2c(O)c3c(c(CC=C(C)C)c2O1)OC12C(=CCCC1C(C)(C)O[C@@]2(C/C=C(\C)C(=O)O)C(=O)O)C3=O` (some centres undefined), the Potency is 15.8 µM (active).

`COc1c2occc2cc2ccc(=O)oc12`: the Potency result is “inactive”. Regarding `O=C(Nc1ccc(C(=O)OCc2cc(=O)n3c4c(sc3n2)CCCC4)cc1)c1ccc(F)cc1`, the Potency entry was “inactive”. As for `O=C(NCc1ccc(Oc2ccccc2)cc1)c1nc(-c2cc(Br)c(O)c(Br)c2)no1`, the figure is 8.91 µM (active); as for `CC(=O)Nc1ccc(S(=O)(=O)O)c2cc(S(=O)(=O)O)c(N=Nc3ccc(N=Nc4ccc(S(=O)(=O)O)cc4)c4ccc(S(=O)(=O)O)cc34)c(O)c12`, “inactive”; as for `O=S(=O)(Nc1ccc(O)c(Sc2nc3ccccc3s2)c1)c1cc(Cl)ccc1Cl`, 35.5 µM (active). Consider `CC(C)=CCOc1ccc(/C=C/C(=O)c2ccc(OCC=C(C)C)cc2OCC(=O)O)cc1`, for which the Potency was 25.1 µM (active).

For the origin of these results see PubChem BioAssay AID1347156 (National Center for Advancing Translational Sciences (NCATS), 2019).
